Assay in all cases: DAPPL (digital affinity profiling via proximity ligation, sequencing); 10 mM Tris-HCl pH 7.5, 50 mM NaCl, 1 mM DTT, 4% glycerol, room temperature, 30 min; GST-TFs on glutathione beads, 16-mer random dsDNA library, 0.1% formaldehyde crosslink after washing; high values mean tight binding
What all share (details): protein: recombinant; tags: N-terminal GST; dsDNA, one strand shown

One assay concerns the target T1, ERF (Homo sapiens, UniProt P50548 1-548).
T1 sequence: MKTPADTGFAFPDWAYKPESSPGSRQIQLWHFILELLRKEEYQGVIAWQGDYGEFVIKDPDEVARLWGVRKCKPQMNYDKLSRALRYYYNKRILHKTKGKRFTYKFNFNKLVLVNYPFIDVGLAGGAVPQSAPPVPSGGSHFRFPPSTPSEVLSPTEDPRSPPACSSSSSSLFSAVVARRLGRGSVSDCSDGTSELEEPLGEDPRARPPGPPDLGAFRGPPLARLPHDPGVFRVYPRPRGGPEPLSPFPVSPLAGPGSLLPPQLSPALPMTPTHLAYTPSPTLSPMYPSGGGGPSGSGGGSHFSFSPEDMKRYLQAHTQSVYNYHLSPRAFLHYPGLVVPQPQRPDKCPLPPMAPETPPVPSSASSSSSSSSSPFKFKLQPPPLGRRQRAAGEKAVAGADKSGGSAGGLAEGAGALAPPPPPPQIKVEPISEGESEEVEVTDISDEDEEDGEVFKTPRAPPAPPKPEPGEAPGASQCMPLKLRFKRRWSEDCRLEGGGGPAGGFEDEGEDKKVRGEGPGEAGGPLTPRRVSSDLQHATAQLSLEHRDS
A digest of the protocol:
(§1)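 Human transcription factors carrying a GST fusion were produced in yeast, bound to glutathione beads, tagged with DNA barcodes and pooled together with a tag-only sample. Each pool was held with 200 nmole of a random double-stranded 16-mer DNA library in Tris/NaCl/DTT/glycerol buffer for 30 min at room temperature, then washed, crosslinked in 0.1% formaldehyde, proximity-ligated with BsaI/T4 ligase (1 h, 37 °C), PCR-amplified and sequenced on an Illumina NextSeq500. Binding signal is the read frequency of each hexamer for a given factor divided by its frequency in the tag-only sample.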

The target in another assay is T2, ETV3L (Homo sapiens, UniProt Q6ZN32 1-361).
T2 sequence: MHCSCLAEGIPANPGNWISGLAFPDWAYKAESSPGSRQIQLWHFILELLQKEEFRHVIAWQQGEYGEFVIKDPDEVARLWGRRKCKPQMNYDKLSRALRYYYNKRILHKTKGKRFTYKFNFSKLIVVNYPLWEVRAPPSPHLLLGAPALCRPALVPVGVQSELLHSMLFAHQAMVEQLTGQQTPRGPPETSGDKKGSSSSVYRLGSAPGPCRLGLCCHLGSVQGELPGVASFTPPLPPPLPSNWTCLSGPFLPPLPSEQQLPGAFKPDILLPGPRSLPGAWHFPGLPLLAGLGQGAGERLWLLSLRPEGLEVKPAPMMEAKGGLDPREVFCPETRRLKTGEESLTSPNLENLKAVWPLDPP
A digest of the protocol: as §1

In a further assay the target is T3, ETS2 (Homo sapiens, UniProt P15036 1-469).
T3 sequence: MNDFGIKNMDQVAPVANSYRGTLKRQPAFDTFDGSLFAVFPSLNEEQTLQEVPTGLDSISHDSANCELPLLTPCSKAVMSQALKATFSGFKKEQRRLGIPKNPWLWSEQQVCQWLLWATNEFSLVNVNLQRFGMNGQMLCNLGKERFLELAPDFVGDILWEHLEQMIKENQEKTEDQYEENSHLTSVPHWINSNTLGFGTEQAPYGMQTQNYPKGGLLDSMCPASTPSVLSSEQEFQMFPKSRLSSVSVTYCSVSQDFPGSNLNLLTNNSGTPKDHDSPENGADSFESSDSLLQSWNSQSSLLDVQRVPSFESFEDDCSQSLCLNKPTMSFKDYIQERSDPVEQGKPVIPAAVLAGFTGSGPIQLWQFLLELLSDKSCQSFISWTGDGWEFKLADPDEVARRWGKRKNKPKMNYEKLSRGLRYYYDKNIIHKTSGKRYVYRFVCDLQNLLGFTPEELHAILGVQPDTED
In a few lines: as §1

For a further assay, the target named is T4, SPDEF (Homo sapiens, UniProt O95238 1-335).
T4 sequence: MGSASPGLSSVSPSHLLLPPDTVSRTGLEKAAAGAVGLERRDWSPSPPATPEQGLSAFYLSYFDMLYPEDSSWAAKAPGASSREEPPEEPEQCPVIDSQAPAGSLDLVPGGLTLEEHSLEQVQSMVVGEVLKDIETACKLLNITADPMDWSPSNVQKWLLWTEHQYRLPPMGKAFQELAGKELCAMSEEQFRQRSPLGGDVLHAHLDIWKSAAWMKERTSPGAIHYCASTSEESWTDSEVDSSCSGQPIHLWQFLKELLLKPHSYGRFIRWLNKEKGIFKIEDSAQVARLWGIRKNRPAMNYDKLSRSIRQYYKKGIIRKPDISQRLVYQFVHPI
A digest of the protocol: as §1

Another assay deals with T5, ETV7 (Homo sapiens, UniProt Q9Y603 1-341).
T5 sequence: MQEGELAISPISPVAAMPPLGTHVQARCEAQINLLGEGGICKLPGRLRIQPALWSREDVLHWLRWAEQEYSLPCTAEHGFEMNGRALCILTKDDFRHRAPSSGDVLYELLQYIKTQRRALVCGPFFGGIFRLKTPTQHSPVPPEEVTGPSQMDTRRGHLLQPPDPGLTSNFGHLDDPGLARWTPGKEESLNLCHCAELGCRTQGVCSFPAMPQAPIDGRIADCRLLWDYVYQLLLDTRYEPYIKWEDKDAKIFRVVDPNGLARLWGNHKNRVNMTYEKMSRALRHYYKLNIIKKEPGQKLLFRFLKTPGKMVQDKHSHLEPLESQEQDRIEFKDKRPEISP
A digest of the protocol: as §1

The target in a further assay is T6, ELF5 (Homo sapiens, UniProt Q9UKW6-2 1-255).
T6 sequence: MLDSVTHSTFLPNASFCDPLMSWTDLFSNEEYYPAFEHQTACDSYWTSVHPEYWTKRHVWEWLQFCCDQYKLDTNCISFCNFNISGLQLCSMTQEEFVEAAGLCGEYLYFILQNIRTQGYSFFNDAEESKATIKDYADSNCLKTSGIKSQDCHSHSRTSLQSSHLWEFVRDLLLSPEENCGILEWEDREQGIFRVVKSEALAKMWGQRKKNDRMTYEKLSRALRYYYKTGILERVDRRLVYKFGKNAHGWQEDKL
A digest of the protocol:
as §1

The target of another assay is T7, ETV3 (Homo sapiens, UniProt P41162-2 1-143).
T7 sequence: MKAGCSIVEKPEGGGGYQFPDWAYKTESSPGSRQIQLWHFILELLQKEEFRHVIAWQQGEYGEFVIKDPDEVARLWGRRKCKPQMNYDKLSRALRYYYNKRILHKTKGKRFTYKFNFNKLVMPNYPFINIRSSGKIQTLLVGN
A digest of the protocol:
as §1

The target in a further assay is ETV6 (Homo sapiens, UniProt P41212 1-452). In a few lines:
as §1

ETV6, sequence (P41212 whole entry): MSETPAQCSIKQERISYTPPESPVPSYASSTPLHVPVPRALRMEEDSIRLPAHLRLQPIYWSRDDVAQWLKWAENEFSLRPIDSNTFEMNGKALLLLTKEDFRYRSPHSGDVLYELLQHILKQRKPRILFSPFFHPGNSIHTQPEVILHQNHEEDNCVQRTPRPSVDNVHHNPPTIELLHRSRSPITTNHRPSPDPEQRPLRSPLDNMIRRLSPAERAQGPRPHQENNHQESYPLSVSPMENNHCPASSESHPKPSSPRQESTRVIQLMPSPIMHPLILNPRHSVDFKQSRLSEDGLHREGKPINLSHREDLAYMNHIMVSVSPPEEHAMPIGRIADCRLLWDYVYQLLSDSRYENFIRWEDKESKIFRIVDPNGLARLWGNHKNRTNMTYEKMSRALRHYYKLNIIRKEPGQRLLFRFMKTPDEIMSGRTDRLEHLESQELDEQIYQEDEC

On to ATAGCT, for which the binding signal in the assay with ERF was 1.2 fold enrichment (6-mer frequency, TF over GST control); with ETV3L it was 1.13 fold enrichment (6-mer frequency, TF over GST control); with ETS2, 1.1 fold enrichment (6-mer frequency, TF over GST control); in the assay with SPDEF, 1.07 fold enrichment (6-mer frequency, TF over GST control); with ETV7, 1.31 fold enrichment (6-mer frequency, TF over GST control); in the assay with ELF5, 1.07 fold enrichment (6-mer frequency, TF over GST control). The binding signal with ETV3 is 1.12 fold enrichment (6-mer frequency, TF over GST control); in the assay with ETV6, 1.13 fold enrichment (6-mer frequency, TF over GST control).
Regarding GATGCG, the binding signal with ERF was 1.17 fold enrichment (6-mer frequency, TF over GST control); with ETV3L it was 1.25 fold enrichment (6-mer frequency, TF over GST control); with ETS2 it was 1.2 fold enrichment (6-mer frequency, TF over GST control); in the assay with SPDEF, 1.25 fold enrichment (6-mer frequency, TF over GST control); with ETV7, 1.22 fold enrichment (6-mer frequency, TF over GST control); in the assay with ELF5, 1.1 fold enrichment (6-mer frequency, TF over GST control). Besides, the binding signal was 1.23 fold enrichment (6-mer frequency, TF over GST control) with ETV3 and 1.12 fold enrichment (6-mer frequency, TF over GST control) with ETV6.
As to CCATCT, the binding signal with ERF was 1.41 fold enrichment (6-mer frequency, TF over GST control); with ETV3L it was 1.35 fold enrichment (6-mer frequency, TF over GST control); with ETS2, 1.35 fold enrichment (6-mer frequency, TF over GST control); with SPDEF, 1.11 fold enrichment (6-mer frequency, TF over GST control); with ETV7, 1.33 fold enrichment (6-mer frequency, TF over GST control); with ELF5, 1.27 fold enrichment (6-mer frequency, TF over GST control). For the same sequence, the binding signal in the assay with ETV3 is 1.25 fold enrichment (6-mer frequency, TF over GST control); in the assay with ETV6, 1.25 fold enrichment (6-mer frequency, TF over GST control).
Consider CCGCCC, for which the binding signal with ERF was 1.21 fold enrichment (6-mer frequency, TF over GST control); with ETV3L, 1.36 fold enrichment (6-mer frequency, TF over GST control); in the assay with ETS2 it was 1.29 fold enrichment (6-mer frequency, TF over GST control); with SPDEF, 1.27 fold enrichment (6-mer frequency, TF over GST control); with ETV7, 1.19 fold enrichment (6-mer frequency, TF over GST control); with ELF5 it was 1.38 fold enrichment (6-mer frequency, TF over GST control). In addition, the binding signal is 1.36 fold enrichment (6-mer frequency, TF over GST control) with ETV3 and 1.39 fold enrichment (6-mer frequency, TF over GST control) with ETV6.
As to CCTCAT, the binding signal is 1.32 fold enrichment (6-mer frequency, TF over GST control) in the assay with ERF; 1.37 fold enrichment (6-mer frequency, TF over GST control) in the assay with ETV3L; 1.29 fold enrichment (6-mer frequency, TF over GST control) in the assay with ETS2; 1.31 fold enrichment (6-mer frequency, TF over GST control) in the assay with SPDEF; 1.25 fold enrichment (6-mer frequency, TF over GST control) with ETV7; 1.58 fold enrichment (6-mer frequency, TF over GST control) with ELF5. Further, the binding signal in the assay with ETV3 is 1.32 fold enrichment (6-mer frequency, TF over GST control); with ETV6, 1.39 fold enrichment (6-mer frequency, TF over GST control).
As to TGCTCA, the binding signal in the assay with ERF is 1.5 fold enrichment (6-mer frequency, TF over GST control); with ETV3L, 1.31 fold enrichment (6-mer frequency, TF over GST control); with ETS2, 1.36 fold enrichment (6-mer frequency, TF over GST control); with SPDEF, 1.28 fold enrichment (6-mer frequency, TF over GST control); with ETV7 it was 1.54 fold enrichment (6-mer frequency, TF over GST control); with ELF5, 1.38 fold enrichment (6-mer frequency, TF over GST control). For the same sequence, the binding signal in the assay with ETV3 is 1.24 fold enrichment (6-mer frequency, TF over GST control); with ETV6, 1.28 fold enrichment (6-mer frequency, TF over GST control).
For GAATTC, the binding signal is 1.38 fold enrichment (6-mer frequency, TF over GST control) with ERF; 1.41 fold enrichment (6-mer frequency, TF over GST control) with ETV3L; 1.33 fold enrichment (6-mer frequency, TF over GST control) with ETS2; 1.33 fold enrichment (6-mer frequency, TF over GST control) with SPDEF; 1.32 fold enrichment (6-mer frequency, TF over GST control) in the assay with ETV7; 1.32 fold enrichment (6-mer frequency, TF over GST control) with ELF5. In addition, the binding signal with ETV3 is 1.35 fold enrichment (6-mer frequency, TF over GST control); in the assay with ETV6, 1.2 fold enrichment (6-mer frequency, TF over GST control).

Source of the values: article PMC7862700, “An all-to-all approach to the identification of sequence-specific readers for epigenetic DNA modifications on cytosine”.
